The test concerns MDA-MB-468 breast. The experiment in a line: NCI-60 one-dose screen, 48 h (100 = growth as untreated, 0 = no growth, -100 = all killed). Particulars: 10 µM unless noted.

We go through 55 molecules from PubChem BioAssay (NCI).

This is part of a sample that, as a whole, favours compounds with a hit. Of some 83,000 tested, about 20% had one in any assay.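 Note: values are percent growth. 100 is the growth of untreated cells, values between 100 and 0 indicate rising inhibition; between -100 and 0 indicates cell death.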 Unmarked numbers belong to inactive results. The source made the active and inactive calls. How the source made its calls: active means growth percent below 10; inactive means the rest.

On to `Cn1cc(-c2[nH]c3cc(NC(=O)[C@H](N)C4CCCCC4)cc4c3c2C=NNC4=O)cn1`, for which the growth was -83.3% (active).

`CCOC(=O)C(=O)/C(=C\c1ccc(Cl)cc1)C(=O)N1C(=S)NC(=O)C1CC(C)C` (stereo not given): the growth was 90%.

In the case of `O=C(Nc1ccc(Cl)cc1)c1cc2ccccc2cc1OP(=O)(O)O`, the growth was 71.3%.

Take `O=c1n(CC2CO2)c(=O)n(CC2CO2)n1CC1CO1` (stereo not given): the growth was 25.6%.

For the molecule `CC(C)(C)n1cc(-c2ccnc(NCCNS(=O)(=O)c3ccc(F)cc3)c2)c(-c2cccc(O)c2)n1`, the growth is 8.72% (active).

As to `Cc1cc(N(CCNc2ccnc3cc(Cl)ccc23)Cc2ccc3c(c2)OCO3)nc(N2CCN(C)CC2)n1`, the growth is -59% (active).

With `COc1ccc(Nc2cc(Cl)ccc2C(=O)O)cn1`, the growth was 95.8%.

As for `Cn1cc(C(=O)NCCC(=N)N)cc1NC(=O)CN=C(N)N`, the growth is 96.7%.

On to `CNc1nc2ncn(C)c2c(=O)[nH]1`, for which the growth was 101%.

For `CCOC(Cc1c(N)[nH]c(=S)[nH]c1=O)OCC`, the growth was 101%.

For `N=C(N)/N=C(\CCc1nc2ccccc2[nH]1)c1nc2ccccc2[nH]1`, the growth is 109%.

Consider `COc1ccc(/C=C/c2nc3ccccc3c(=O)n2-c2ccc(C#Cc3ccc(C(C)(C)C)cc3)cc2C)c(OC)c1`, for which the growth is 97.9%.

With `COc1ccc(/C=C(/C(=O)N2CCCCC2)c2cc(OC)c(OC)c(OC)c2)cc1`, the growth was 13.3%.

Consider `COc1ccc(Nc2ncccc2C(=O)NCc2cn(Cc3cccc(Oc4ccccc4)c3)nn2)c(OC)c1`, for which the growth was 14.8%.

For `CNC(=O)c1cc(Oc2cccc3nc(Nc4ccc(Oc5ccccc5)cc4)ccc23)ccn1`, the growth is 63.7%.

For the molecule `CCCCCCCCCCCCCCCCCCNC(=O)[C@H]1CSC(c2cccs2)N1` (stereo not given in full), the growth is 60.8%.

`CCCCCCN1C(=O)C2=C(c3ccc(Cl)cc3)Nc3c(c(C)nn3-c3ccccc3)C2c2ccccc21` (stereo not given): the growth was 84.5%.

As for `Cc1ncc(C(=O)Nc2ccc(CN3CCN(C)CC3)c(C(F)(F)F)c2)cc1C#Cc1c(N)ncc2ccccc12`, the growth is -74.8% (active).

As for `CC(=C(c1ccc(OCCN2CCCC2)cc1)c1ccc(OCCN2CCCC2)cc1)c1ccc(Cl)cc1`, the growth was -85.3% (active).

As for `CCCCn1c(=O)c(/C=C/C(=O)/C=C/c2cc3ccccc3n(CCCC)c2=O)cc2ccccc21`, the growth is -59.4% (active).

Regarding `C=C1C(=O)O[C@H]2[C@H]1CC/C(CNC(=O)Cc1c[nH]c3ccccc13)=C\CC[C@@]1(C)O[C@@H]21`, the growth was -79.9% (active).

Consider `CN1CCN(C(=O)OCCOCCOC(=O)N2CCN(C)CC2)CC1`, for which the growth is 107%.

Regarding `C/C(=N\Nc1cccc(Cl)n1)c1ccccn1`, the growth is -31.3% (active).

Regarding `Cc1nn(-c2ccc(F)cc2)c2ncnc(Oc3ccc(NC(=O)Nc4ccc(Cl)c(C(F)(F)F)c4)cc3)c12`, the growth was 97.8%.

Take `CCCCC1COc2cccc3c2N1C=C/C3=C\C(=O)N(C)c1cccc(Cl)c1` (stereo not given): the growth was 84.4%.

Consider `CN(C)C1CCN(Cc2ccc(NC(=O)c3cncc(C#Cc4cnc(N)c5ncccc45)c3)cc2C(F)(F)F)CC1`, for which the growth was 67%.

As for `CCC(=O)C1C(=O)c2ccccc2C1=O`, the growth is 115%.

Regarding `O=C(CSc1nnc(-c2ccc3nc(-c4ccccc4)[nH]c3c2)o1)Nc1ccc(C(=O)/C=C/c2ccccc2)cc1`, the growth is 112%.

Turning to `CC(=O)OC[C@]12CC[C@@H]([C@@H](C)c3nnc(-c4ccncc4)o3)[C@@H]1[C@H]1CC[C@@H]3[C@@]4(C)CC[C@H](OC(C)=O)C(C)(C)[C@@H]4CC[C@@]3(C)[C@]1(C)CC2`, the growth was 59%.

In the case of `COc1cc(-c2nn(-c3ccc(NC(=O)Nc4ccc(Cl)c(C(F)(F)F)c4)cc3)cc2-c2ccncc2)ccc1Cl`, the growth is -13.2% (active).

`C=CCN(/C=C/CN(CC=C)CC=C)CC=C`: the growth was 99.3%.

`CCN(CC)CC#CCOC(=O)[C@]1(C)CCC[C@]2(C)[C@H]3C[C@H]4C(C(C)C)=C[C@]3(CC[C@H]21)[C@@H]1C(=O)CCC(=O)[C@@H]14`: the growth was 11%.

On to `COC(CC(F)F)c1cn(S(=O)(=O)c2ccc(C)cc2)c2ccccc12` (stereo not given), for which the growth is 8.95% (active).

For the molecule `CCN(C(=O)N1CCN(c2cc3c(cc2F)c(=O)c(C(=O)O)cn3C2CC2)CC1)c1nc(-c2ccc(C)cc2)cs1`, the growth was -0.725% (active).

Regarding `COc1cc(-c2nn(C(=O)NS(=O)(=O)c3ccccc3)cc2-c2ccncc2)ccc1Cl`, the growth was 68%.

Regarding `CN(C)CCOC(=O)Nc1ccccc1Cl`, the growth is 113%.

On to `COc1ccc(C2CC(c3ccc(Nc4nc(NCCO)nc(Nc5ccc(Cl)cc5)n4)cc3)=Nc3c(N)nc(N)nc3N2)cc1` (stereo not given), for which the growth was -23% (active).

As for `CCN(CC)CCCC(C)Nc1ccnc2cc(Cl)c(SCc3ccccc3)cc12` (stereo not given), the growth was -88.5% (active).

Take `O=C(/C=C/C=C/c1ccccc1)c1ccco1`: the growth was 29.3%.

`Cc1ccc2nc(Cl)cc(=O)n2c1`: the growth was 112%.

As for `Cc1c(C(N)=O)sc2c1c(=O)n(Cc1ccccc1)c1nnc(SCC(=O)Nc3ccc(Cl)cc3)n21`, the growth is 39.6%.

`COc1ccc(Oc2nc(Nc3ccc(N4CCOCC4)nc3)ncc2NC(=O)c2cc(OC)cc(OC)c2)cc1`: the growth is 82.1%.

On to `CCCCCCN=C(N)CCCCCCCCCCC(N)=NCCCCCC`, for which the growth is -8.12% (active).

On to `Cc1cnc(Nc2ccc(OCCN3CCCC3)cc2)nc1NCc1ccco1`, for which the growth is 80.8%.

Regarding `COc1ccc(C2CC(c3ccc(Nc4nc(NCCO)nc(N5CCOCC5)n4)cc3)=Nc3c(N)nc(N)nc3N2)cc1` (stereo not given), the growth is 90.3%.

As for `O=C(Nc1ccc(OS(=O)(=O)c2ccccc2)cc1)C1CCCCC1`, the growth was 103%.

`CN(C)c1ccc(/C=c2\s/c(=C\C(=O)C(C)(C)C)[nH]c2=O)cc1`: the growth is 109%.

In the case of `O=[N+]([O-])c1ccccc1C(O)Cc1ccc2ccccc2n1` (stereo not given), the growth was 79.7%.

In the case of `NC(=O)NCCCC(N)C(=O)O` (stereo not given), the growth was 107%.

Take `O=C1CC[C@@H](C(=O)N[C@H]2CSSC[C@@H](C(=O)NCCc3ccccc3)NC(=O)[C@H](Cc3ccccc3)NC(=O)[C@@H]3CCCN3C(=O)[C@@H]3CCCN3C2=O)N1`: the growth was 90.2%.

As to `COC(=O)c1nc(-c2ccccc2)oc1S(=O)(=O)N1CCN(c2cccc(Cl)c2)CC1`, the growth was 46.6%.

Turning to `Cc1ccc(C)c(NC2=C(Cl)C(=O)c3nc(C)ccc3C2=O)c1`, the growth is -73.5% (active).

On to `CCCCCCc1nc2c(c(C)nn2-c2ccccc2)c2c1CCCCC2`, for which the growth is 127%.

Turning to `CC(C)CC1NC(=O)C(CC(C)C)N(CO)C1=O` (stereo not given), the growth is 99.3%.

With `Cc1sc2nc(NCc3ccccc3)[nH]c(=O)c2c1C`, the growth was 23.7%.
